# Measured values published in PubChem BioAssay.
# The source made the active and inactive calls.
# Experiments:
# [1] = optical density shifts of acrAB sulA E. coli – strain DRC41, OD650, 48 h, E. coli filamentation inducer project, primary screen (AID 1152); details: higher = more signal, called active from +8 up or from −8 down;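 also: E. coli MC1000 strain DRC41 lacking acrAB efflux pump and sulA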
# [2] = probe aLefty1 binding on compound microarray – biochemical, small-molecule microarray, 635/667 nm fluorescence, primary screen (AID 1153); details: higher = more signal;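 also: score merges spot fluorescence with signal-to-noise ratio from the scanned slide images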
# [3] = plasmodial surface anion channel blockers, osmotic lysis – cell-based, P. falciparum Indochina, OD700, 1 h, primary screen (AID 1154); details: P. falciparum Indochina infected RBC osmotic lysis, higher = more signal, called active from +8 up or from −8 down
# [4] = plasmodial surface anion channel blockers, osmotic lysis – cell-based, P. falciparum Indochina, OD700, 2 h, primary screen (AID 1155);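 also: lysis reports solute entry through the parasite surface anion channel PSAC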; details: P. falciparum Indochina infected erythrocytes, higher = more signal, called active from +8 up or from −8 down
# [5] = changes in parasitized red cell lysis, either direction – P. falciparum Indochina, OD700, 3 h, PSAC antagonist project, primary screen (AID 1156); details: P. falciparum-infected erythrocytes, osmotic lysis, higher = more signal, called active from +8 up or from −8 down
# [6] = plasmodial surface anion channel blockers, osmotic lysis – cell-based, P. falciparum Indochina, OD700, 18 h, primary screen (AID 1157); details: P. falciparum Indochina infected erythrocytes, osmotic lysis OD700, 18 h; higher = more signal, called active from +8 up or from −8 down
# [7] = S6 kinase pathway phospho-S6 level changes – cell-based, A549, cytoblot, luminescence, serum-stimulated, primary screen (AID 1158); details: 5 h, higher = more signal;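 also: serum-stimulated A549 lung adenocarcinoma cells; signal is phosphorylated S6 detected by cytoblot immunostaining with HRP secondary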
# [8] = biological target: NADPH oxidase 2 (Homo sapiens) (UniProt P04839); assay: compounds shifting NOX2 Amplex Red fluorescence – cell-based, HEK293-NOX2, PMA-stimulated, NOX inhibitor project, primary screen (AID 1159); details: 45 min, higher = more signal, called active from +8 up or from −8 down; also: test concentration not given here
# Sequence of NADPH oxidase 2 (Homo sapiens) (P04839 whole entry, looked up): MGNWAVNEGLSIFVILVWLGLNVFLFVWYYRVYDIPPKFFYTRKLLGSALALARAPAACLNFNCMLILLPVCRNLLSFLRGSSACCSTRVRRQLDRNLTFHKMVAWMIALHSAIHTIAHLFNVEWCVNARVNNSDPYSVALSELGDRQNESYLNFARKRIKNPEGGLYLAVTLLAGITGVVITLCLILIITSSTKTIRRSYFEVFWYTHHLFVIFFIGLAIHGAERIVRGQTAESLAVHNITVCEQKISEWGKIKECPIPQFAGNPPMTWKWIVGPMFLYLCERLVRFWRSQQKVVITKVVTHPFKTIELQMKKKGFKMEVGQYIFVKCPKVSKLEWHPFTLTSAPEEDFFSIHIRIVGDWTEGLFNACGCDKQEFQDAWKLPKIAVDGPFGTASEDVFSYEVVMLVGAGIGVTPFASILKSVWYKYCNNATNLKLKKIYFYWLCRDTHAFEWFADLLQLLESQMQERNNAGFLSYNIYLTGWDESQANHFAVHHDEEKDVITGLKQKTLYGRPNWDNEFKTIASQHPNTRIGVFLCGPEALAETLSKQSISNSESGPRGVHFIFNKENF
# [9] = biological target: NADPH oxidase 4 (Homo sapiens) (UniProt Q9NPH5); assay: compounds shifting NOX4 Amplex Red fluorescence – cell-based, HEK293-NOX4, tetracycline-induced, NOX inhibitor project, primary screen (AID 1160); details: HEK293-NOX4, Amplex Red H2O2 fluorescence, 45 min; higher = more signal, called active from +8 up or from −8 down
# Sequence of NADPH oxidase 4 (Homo sapiens) (Q9NPH5 whole entry, looked up): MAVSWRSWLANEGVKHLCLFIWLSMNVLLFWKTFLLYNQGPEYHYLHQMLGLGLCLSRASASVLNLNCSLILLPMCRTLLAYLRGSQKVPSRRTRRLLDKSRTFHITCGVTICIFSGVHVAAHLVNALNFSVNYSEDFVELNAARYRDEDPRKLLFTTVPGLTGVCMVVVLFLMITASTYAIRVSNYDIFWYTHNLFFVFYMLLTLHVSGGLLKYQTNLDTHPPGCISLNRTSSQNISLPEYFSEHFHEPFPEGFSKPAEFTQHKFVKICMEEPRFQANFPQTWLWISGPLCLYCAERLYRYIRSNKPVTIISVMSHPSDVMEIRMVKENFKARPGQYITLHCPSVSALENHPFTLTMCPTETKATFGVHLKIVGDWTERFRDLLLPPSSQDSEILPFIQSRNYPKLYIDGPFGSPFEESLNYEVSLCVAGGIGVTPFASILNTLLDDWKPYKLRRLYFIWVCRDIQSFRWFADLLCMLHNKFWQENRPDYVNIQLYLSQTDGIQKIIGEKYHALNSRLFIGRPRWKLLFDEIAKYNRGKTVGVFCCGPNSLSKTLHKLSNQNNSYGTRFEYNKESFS
# [10] = biological target: NADPH oxidase 5 (Homo sapiens) (UniProt Q96PH1); assay: compounds shifting NOX5 Amplex Red fluorescence – cell-based, HEK293-NOX5, NOX inhibitor project, primary screen (AID 1161); details: HEK293-NOX5, ionomycin, 45 min, higher = more signal
# Sequence of NADPH oxidase 5 (Homo sapiens) (Q96PH1 whole entry, looked up): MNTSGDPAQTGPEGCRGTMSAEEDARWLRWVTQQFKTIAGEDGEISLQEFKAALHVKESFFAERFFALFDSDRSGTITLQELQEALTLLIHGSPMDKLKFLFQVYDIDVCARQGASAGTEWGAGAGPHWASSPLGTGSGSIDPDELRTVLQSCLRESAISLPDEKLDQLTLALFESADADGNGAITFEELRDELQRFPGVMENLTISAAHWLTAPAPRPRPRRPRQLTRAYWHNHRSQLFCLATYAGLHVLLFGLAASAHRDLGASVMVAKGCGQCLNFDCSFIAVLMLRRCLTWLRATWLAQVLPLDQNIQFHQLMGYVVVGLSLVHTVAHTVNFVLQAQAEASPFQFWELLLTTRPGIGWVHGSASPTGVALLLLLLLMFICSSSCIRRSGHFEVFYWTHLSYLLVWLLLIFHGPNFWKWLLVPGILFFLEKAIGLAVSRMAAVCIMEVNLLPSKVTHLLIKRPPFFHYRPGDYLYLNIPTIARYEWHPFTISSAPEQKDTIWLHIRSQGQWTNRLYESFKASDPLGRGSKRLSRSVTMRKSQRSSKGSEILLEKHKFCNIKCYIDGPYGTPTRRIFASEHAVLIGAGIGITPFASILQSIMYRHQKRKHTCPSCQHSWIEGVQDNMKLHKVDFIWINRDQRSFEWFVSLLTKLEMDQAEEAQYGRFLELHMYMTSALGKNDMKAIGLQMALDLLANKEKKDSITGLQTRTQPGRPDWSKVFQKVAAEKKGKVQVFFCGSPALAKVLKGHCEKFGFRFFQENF
# [11] = compound effects on lung adenocarcinoma cell viability – A549, calcein-AM fluorescence, 48 h, basal, profiling panel (AID 1162); details: higher = more signal; also: test concentration not given here
# [12] = compound effects on differentiated 3T3-L1 adipocyte viability – cell-based, 3T3-L1 adipocytes, calcein-AM fluorescence, 48 h, basal, profiling panel (AID 1163); details: 3T3-L1 adipocytes viability, higher = more signal; also: test concentration not given here
# [13] = compound effects on hepatocellular carcinoma cell viability – HepG2, calcein-AM fluorescence, 48 h, basal, profiling panel (AID 1164); details: higher = more signal; also: test concentration not given here
# [14] = compound effects on multiple myeloma cell viability – MM1S, calcein-AM fluorescence, 48 h, basal, profiling panel (AID 1165); details: higher = more signal;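 also: viability of MM1S multiple myeloma cells under basal unstimulated conditions; test concentration not given here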
# [15] = calcein-AM signal in unstimulated myeloma cells – cell-based, calcein-AM fluorescence, 48 h, PK04 Diversity Set, profiling panel (AID 1166); details: RPMI8226 myeloma viability, higher = more signal;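 also: cells grown under basal conditions without added stimulus; test concentration not given here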
# [16] = JC-1 mitochondrial signal, unstimulated HepG2 cells – cell-based, JC-1 fluorescence, 24 h, 100 nL compound, profiling panel (AID 1167); details: HepG2 mitochondrial potential, higher = more signal; also: test concentration not given here
# [17] = JC-1 mitochondrial signal, unstimulated adipocytes – cell-based, JC-1 fluorescence, 3T3-L1 adipocytes, 24 h, 100 nL compound, profiling panel (AID 1168); details: JC-1 mitochondrial fluorescence, higher = more signal, called active from +8 up or from −8 down; also: test concentration not given here
# [18] = JC-1 mitochondrial signal, unstimulated myeloma cells – cell-based, JC-1 fluorescence, RPMI8226, 24 h, 100 nL compound, profiling panel (AID 1169); details: JC-1 mitochondrial potential fluorescence, higher = more signal; also: test concentration not given here
# [19] = JC-1 mitochondrial signal, unstimulated MM1S myeloma – cell-based, JC-1 fluorescence, 24 h, 100 nL compound, profiling panel (AID 1170); details: MM1S mitochondrial potential, higher = more signal; also: test concentration not given here
# [20] = resazurin metabolic signal in A549 cells – cell-based, resazurin fluorescence, 24 h, PK04 Diversity Set, profiling panel (AID 1171); details: A549 viability, higher = more signal, called active from +8 up or from −8 down; also: test concentration not given here
Structure (SMILES),z-score [1],composite z-score [2],z-score [3],z-score [4],z-score [5],z-score [6],z-score [7],z-score [8],z-score [9],z-score [10],z-score [11],z-score [12],z-score [13],z-score [14],z-score [15],z-score [16],z-score [17],z-score [18],z-score [19],z-score [20]
COCCOC(=O)N1C(=O)[C@@]2(c3cc(C#CCCO)ccc31)[C@H](C(=O)N1CCN(c3ncccn3)CC1)[C@H]1C(=O)O[C@H](c3ccccc3)[C@H](c3ccccc3)N1[C@@H]2c1ccc(O)cc1,1.35 (inactive),-0.36,1.78 (inactive),0.133 (inactive),1.21 (inactive),0.684 (inactive),0.188,1.69 (inactive),1.21 (inactive),1.29,1.61,0.222,1.54,0.14,0.0881,-0.141,0.339 (inactive),-0.614,-1.07,0.249 (inactive)
COc1ccc(CCNC(=O)[C@@]2(C)c3ccccc3C(=O)N(Cc3cc(C(F)(F)F)cc(C(F)(F)F)c3)[C@H]2c2ccc(CO)cc2)cc1,1.28 (inactive),-0.216,8.19 (active),0.566 (inactive),1.85 (inactive),-0.388 (inactive),2.76,-3.19 (inactive),-1.7 (inactive),-2.75,0.0571,1.28,-0.23,-2.16,-3.99,1.11,-0.299 (inactive),-0.428,0.783,0.616 (inactive)
COCCCNC(=O)[C@@H]1c2ccccc2C(=O)N(Cc2cc(C(F)(F)F)cc(C(F)(F)F)c2)[C@H]1c1ccc(CO)cc1,0.144 (inactive),1.24,1.58 (inactive),-0.0915 (inactive),0.532 (inactive),0.254 (inactive),-0.348,0.175 (inactive),0.414 (inactive),1.54,0.301,-0.458,0.519,0.514,-1.74,0.983,0.385 (inactive),-0.992,0.636,-0.266 (inactive)
COc1ccc(CCNC(=O)[C@@]2(Sc3ccc(C)cc3)CC(=O)N(Cc3cc(C(F)(F)F)cc(C(F)(F)F)c3)[C@@H]2c2ccc(CO)cc2)cc1,-0.601 (inactive),0.469,1.54 (inactive),0.518 (inactive),0.0927 (inactive),-0.0392 (inactive),0.0684,-0.626 (inactive),0.539 (inactive),1.02,-0.147,0.7,-0.29,-0.305,-0.24,0.016,-0.563 (inactive),1.15,-0.145,0.423 (inactive)
COCCn1c(C(=O)N2CCCC2)cc2c1C[C@H]1CN(C(=O)c3ccccc3)[C@@](Cc3ccccc3)(C(=O)OC)[C@@H]21,-0.91 (inactive),1.46,1.46 (inactive),0.103 (inactive),1.98 (inactive),1.01 (inactive),1.09,0.582 (inactive),-0.6 (inactive),-3.94,-1.94,-0.239,-0.768,0.0841,-1.37,0.678,-0.416 (inactive),-0.803,-0.688,-0.0413 (inactive)
COC(=O)[C@@]1(CCS(=O)(=O)c2ccccc2)N=C(c2ccc(OCCCO)cc2)O[C@H]1c1ccccc1N=[N+]=[N-],-0.527 (inactive),-0.0559,26.9 (active),22.3 (active),1.09 (inactive),3.42 (inactive),0.819,-1.31 (inactive),1.02 (inactive),-1.59,-1.66,0.81,-0.474,-0.746,0.206,0.335,-0.852 (inactive),-0.687,-0.426,-2.02 (inactive)
CC(C)C[C@@H]1NC(=O)[C@@H]2C[C@H](C(=O)O)[C@H](c3ccc(O)cc3)N2C1=O,2.59 (inactive),0.013,4.56 (inactive),0.677 (inactive),-0.641 (inactive),0.179 (inactive),1.09,0.304 (inactive),0.398 (inactive),-0.107,0.704,0.37,0.285,-1.32,0.126,0.962,-0.773 (inactive),-0.49,0.3,1.64 (inactive)
COc1ccccc1CN1C(=O)c2ccccc2[C@@H](C(=O)NCCCN(C)C)[C@@H]1c1ccc(CO)cc1,1.21 (inactive),-0.552,2.02 (inactive),-0.141 (inactive),0.445 (inactive),-0.583 (inactive),0.506,0.676 (inactive),-0.436 (inactive),-2.04,1.29,0.608,1.07,0.376,0.0552,3.31,0.629 (inactive),0.262,0.325,0.997 (inactive)
